# Laboratory results published in PubChem BioAssay (NCATS).
# Where “and” joins values, the source holds several entries; their conditions need not be identical. Identical values can stand only once. Records with an inconclusive call do not appear. Entries that show only a call come without a potency. Unmarked numbers belong to inactive results. Calls of active or inactive are those of the source. Calls come from the whole dose curve; as a rule, active = well fitted curve in the direction sought with a large enough effect; inconclusive = small, poorly fitted or top-dose-only effect, or another doubt; inactive = no such curve, though single readings can be large; an effect the other way counts as inactive or inconclusive.
# Assays:
# [1] = biological target: Calcium and integrin-binding protein 1 (Homo sapiens) (UniProt Q99828); assay: Primary qHTS for Identification of Calcium Integrin Binding Protein 1 (CIB1) Competitor (AID 1508620); conditions: CIB1-GST / FITC-alphaIIb peptide fluorescence polarization; series mostly up to 114 µM;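 note: GST tagged CIB1 binding a fluorescein labelled alphaIIb integrin peptide tracer; top concentration of the series differs between compounds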
# Outline: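 Fluorescence polarization competition: GST-tagged CIB1 (1 uM final) preincubated with compound 15 min at room temperature, then FITC-labelled alphaIIb peptide (100 nM final) added. After 15 min at room temperature, polarization read at Ex 480/Em 540.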
# [2] = Primary qHTS for inhibitors of nuclear receptor binding SET domain protein 2 (NSD2) in an isogenic RCH-ACV NSD2 p.E1099K mutant (9B) (AID 1645876); conditions: RCH-ACV NSD2 E1099K (9B) viability, CellTiter-Glo, 72 h; series mostly up to 44.9 µM; note: nearly all actives have a fitted effect of over 70% in size; note: potency is the fitted concentration of half-maximal effect
# [3] = Primary qHTS for inhibitors of nuclear receptor binding SET domain protein 2 (NSD2) in an RCH-ACV wild type WT cells (2C) (AID 1645877); conditions: RCH-ACV (leukaemia line) NSD2 WT (2C) viability, CellTiter-Glo, 72 h; series mostly up to 44.9 µM; note: nearly all actives have a fitted effect of over 70% in size; note: potency is the fitted concentration of half-maximal effect
# Calcium and integrin-binding protein 1 (Homo sapiens), sequence (Q99828 whole entry, looked up): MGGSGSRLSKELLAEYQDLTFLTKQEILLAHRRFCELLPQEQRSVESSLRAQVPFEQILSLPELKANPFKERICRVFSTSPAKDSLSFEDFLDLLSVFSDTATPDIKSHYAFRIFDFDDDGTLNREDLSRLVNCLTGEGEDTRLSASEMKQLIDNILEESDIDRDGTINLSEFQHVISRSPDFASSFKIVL
compound,measurement,setting,value
C[C@@H]1O[C@@H](OC[C@H]2O[C@@H](OC(CCCCc3ccc(O)cc3)CCc3ccc(O)cc3)[C@H](O)[C@@H](O)[C@@H]2O)[C@H](O)[C@H](O)[C@H]1O (stereo not given in full),Potency,[1],inactive
same,Potency,[2],inactive
same,Potency,[3],inactive
CC1CCC2C(C(=O)O)=COC(O[C@@H]3O[C@H](CO)[C@@H](O)[C@H](O)[C@H]3O)C12 (stereo not given in full),Potency,[1],inactive
same,Potency,[2],inactive
same,Potency,[3],inactive
C[C@]12C=C[C@@]3(CCC4[C@](C)(CO)CCC[C@@]4(C)C3CC1)C2 (stereo not given in full),Potency,[1],inactive
same,Potency,[2],inactive
same,Potency,[3],inactive
CC(=O)O[C@@H]1c2c(C)coc2C(=O)[C@@]23O[C@@H]2CC[C@H](C)[C@@]13C,Potency,[1],inactive
same,Potency,[2],inactive
same,Potency,[3],inactive
CC1=C(C)C(=O)OC(C(C)C2CCC3C4CC=C5CC(OC6OC(COC7OC(CO)C(O)C(O)C7O)C(O)C(O)C6O)CC(O)C5(C)C4CCC23C)C1 (stereo not given),Potency,[1],inactive
same,Potency,[2],inactive
same,Potency,[3],inactive
C=C[C@]1(C)C[C@H](O)[C@@H]2[C@H](OC(=O)[C@@H]2C)C1/C(C)=C/O[C@@H]1O[C@H](CO)[C@@H](O)[C@H](O)[C@H]1O (stereo not given in full),Potency,[1],inactive
same,Potency,[2],inactive
same,Potency,[3],inactive
CC(=O)OC[C@H]1O[C@H](O[C@]2(CO)O[C@H](CO)[C@@H](OC(=O)/C=C/c3ccccc3)[C@@H]2O)[C@H](O)[C@@H](O)[C@@H]1O,Potency,[1],inactive
same,Potency,[2],inactive
same,Potency,[3],inactive
C[C@H](O)[C@H](O)/C=C/c1cccc(O)c1CO,Potency,[1],inactive
same,Potency,[2],inactive
same,Potency,[3],inactive
CC1CCC2(OC1)OC1CC3C4CC=C5CC(O)CC(O[C@@H]6OC[C@@H](O)[C@H](O)[C@H]6O)C5(C)C4CCC3(C)C1(O)C2C (stereo not given in full),Potency,[1],inactive
same,Potency,[2],inactive
same,Potency,[3],inactive
COC(=O)c1cc(OC)cc(OC)c1C(=O)c1c(OC)cc2c(c1O)C1CCCC(C)(O2)O1 (stereo not given),Potency,[1],inactive
same,Potency,[2],inactive
same,Potency,[3],inactive
C/C1=C\[C@H]2OC(=O)[C@@H](C)[C@@H]2CC/C(C(=O)O)=C/CC1,Potency,[1],inactive
same,Potency,[2],inactive
same,Potency,[3],inactive
C=C[C@H]1C(O[C@@H]2O[C@H](CO)[C@@H](O)[C@H](O)[C@H]2O)OC=C2C(=O)N3CCc4c([nH]c5ccccc45)[C@H]3C[C@H]21 (stereo not given in full),Potency,[1],inactive
same,Potency,[2],inactive
same,Potency,[3],inactive
CC1(C)CC[C@]2(C(=O)O[C@@H]3O[C@H](CO)[C@@H](O)[C@H](O)[C@H]3O)CC[C@]3(C)C(=CCC4[C@@]5(C)C[C@@H](O)[C@H](O)[C@](C)(C=O)C5CC[C@]43C)[C@@H]2[C@@H]1O (stereo not given in full),Potency,[1],inactive
same,Potency,[2],inactive
same,Potency,[3],inactive
CC[C@@H](O)C[C@@H]1C(C)=C[C@@H]2CCCC[C@@H]2[C@@]1(C)C(=O)O,Potency,[1],inactive
same,Potency,[2],inactive
same,Potency,[3],inactive
CC(=O)N[C@H]1[C@H](O[C@H]2CC[C@@]3(C)C(CC[C@]4(C)C3CC=C3[C@@H]5CC(C)(C)CC[C@]5(C(=O)OC5OCC(O)C(O)C5O)CC[C@]34C)C2(C)C)O[C@H](COC2OC(C)C(O)C(OC3OC(C)C(O)C(O)C3O)C2O)[C@@H](O)[C@@H]1O (stereo not given in full),Potency,[1],inactive
same,outcome,[2],inactive [at 9.23 µM]
same,"activity change, negative = cell killing",[3],1.82% [at 9.23 µM]
CCCC(=O)NCCc1csc(-c2ccc(Cl)cc2)n1,Potency,[1],inactive
same,Potency,[2],12.9 µM (active)
same,Potency,[3],18.3 µM (active)
COc1cc(O)cc(C)c1C(=O)O[C@@H]1[C@H](O)[C@@H](CO)O[C@H]1n1ccc(=O)[nH]c1=O,Potency,[1],inactive
same,Potency,[2],inactive
same,Potency,[3],inactive
O=C(OCC1=CC(O)C2C=CO[C@@H](O[C@@H]3O[C@H](CO)[C@@H](O)[C@H](O)[C@H]3O)C12)c1ccccc1 (stereo not given in full),Potency,[1],inactive
same,Potency,[2],inactive
same,Potency,[3],inactive
CC1=C2C3OC(=O)C(C)C3(O)CCC2(C)CCC1O (stereo not given),Potency,[1],inactive
same,Potency,[2],inactive
same,Potency,[3],inactive
CC(C)C(C#N)O[C@@H]1O[C@H](CO[C@@H]2O[C@@H](C)[C@H](O)[C@@H](O)[C@H]2O)[C@@H](O)[C@H](O)[C@H]1O (stereo not given in full),Potency,[1],inactive
same,Potency,[2],inactive
same,Potency,[3],inactive
COc1cc(-c2ncn(/C=C\C(=O)OC(C)C)n2)cc(C(F)(F)F)c1,Potency,[1],inactive
same,Potency,[2],0.129 µM (active)
same,Potency,[3],0.129 µM (active)
C[C@@H]1O[C@@H](O[C@H]2[C@H](O)[C@@H](C(=O)O)O[C@@H](O[C@H]3CC[C@@]4(C)C(CC[C@]5(C)C4CC=C4C6CC(C)(C)CC[C@]6(C(=O)O)CC[C@]45C)C3(C)C)[C@@H]2O[C@@H]2OC[C@@H](O)[C@H](O)[C@H]2O)[C@H](O)[C@H](O)[C@H]1O (stereo not given in full),Potency,[1],inactive
same,outcome,[2],inactive [at 9.23 µM]
same,outcome,[3],inactive [at 9.23 µM]
O=C(N/N=C/c1ccc(O)c(O)c1)c1cc2ccccc2cc1O,Potency,[1],inactive
same,Potency,[2],6.82 µM (active)
same,Potency,[3],5.41 µM (active)
CCOc1cc(C)c(Cl)cc1S(=O)(=O)n1cnc2ccccc21,Potency,[1],inactive
same,Potency,[2],inactive
same,Potency,[3],inactive
CC1(C)CC[C@]2(C(=O)OC3OC(CO)C(O)C(O)C3O)CC[C@]3(C)C(=CCC4[C@@]5(C)CC[C@H](OC6OC(C(=O)O)C(O)C(OC7OC(CO)C(O)C(O)C7O)C6O)C(C)(C)C5CC[C@]43C)C2C1 (stereo not given in full),Potency,[1],inactive
same,"activity change, negative = viability loss",[2],-3.97% [at 9.23 µM]
same,"activity change, negative = cell killing",[3],-7.21% [at 9.23 µM]
CC(C)=CCC[C@](C)(O[C@@H]1O[C@H](CO)[C@@H](O)[C@H](O)[C@H]1O)[C@H]1CC[C@]2(C)[C@@H]1[C@H](O)CC1[C@@]3(C)CC[C@H](O)C(C)(C)C3[C@@H](O[C@@H]3O[C@H](CO)[C@@H](O)[C@H](O)[C@H]3O)C[C@]12C (stereo not given in full),Potency,[1],inactive
same,Potency,[2],inactive
same,Potency,[3],inactive
O=C(c1ccc2nccnc2c1)N1CCCCC1,Potency,[1],inactive
same,Potency,[2],inactive
same,Potency,[3],inactive
Nc1nc2c(c(=O)[nH]1)C[C@@H](CCc1ccc(C(=O)N[C@@H](CCC(=O)O)C(=O)O)cc1)CN2,Potency,[1],inactive
same,Potency,[2],0.0115 µM (active)
same,Potency,[3],0.0092 µM (active)
CC(C)=CCC/C(C)=C/CO[C@@H]1O[C@H](CO)[C@@H](OC(=O)/C=C/c2ccc(O)cc2)[C@H](O[C@@H]2O[C@@H](C)[C@H](O)[C@@H](O)[C@H]2O)[C@H]1O,Potency,[1],inactive
same,Potency,[2],inactive
same,Potency,[3],inactive
Cc1cc(Cl)ccc1COc1ccnn1-c1cc(C(=O)O)ccn1,Potency,[1],inactive
same,Potency,[2],inactive
same,Potency,[3],inactive
CC1=CC(=O)C(=C(C)C)CC2C1CCC2(C)O (stereo not given),Potency,[1],inactive
same,Potency,[2],inactive
same,Potency,[3],inactive
CC/C=C\CCO[C@@H]1O[C@H](CO[C@@H]2OC[C@H](O)[C@H](O)[C@H]2O)[C@@H](O)[C@H](O)[C@H]1O,Potency,[1],inactive
same,Potency,[2],inactive
same,Potency,[3],inactive
COc1cc(OC)c(/C=C/S(=O)(=O)Cc2ccc(OC)c(NCC(=O)O)c2)c(OC)c1,Potency,[1],inactive
same,Potency,[2],57.8 nM (active) and 59 nM (active)
same,Potency,[3],51.5 nM (active) and 46.8 nM (active)
CNC12CC3C[C@@](C)(C1)C[C@](C)(C3)C2,Potency,[1],inactive
same,Potency,[2],inactive
same,Potency,[3],inactive
COC1C(CO)OC(n2cnc3c(=O)[nH]cnc32)C1O (stereo not given),Potency,[1],inactive
same,Potency,[2],inactive
same,Potency,[3],inactive
CC(C)=CCC/C(C)=C/CCC1(C)Oc2c(c(O)cc3c2CN(C(CCC(=O)O)C(=O)O)C3=O)CC1O (stereo not given),Potency,[1],inactive
same,Potency,[2],inactive
same,Potency,[3],inactive
COc1cc([C@H]2c3cc(O)c(OC)cc3C[C@@H](CO[C@@H]3O[C@H](CO)[C@@H](O)[C@H](O)[C@H]3O)[C@@H]2CO)ccc1O,Potency,[1],inactive
same,Potency,[2],inactive
same,Potency,[3],inactive
OC[C@H]1O[C@@H](OC(CCCCc2ccc(O)cc2)CCc2ccc(O)cc2)[C@H](O)[C@@H](O)[C@@H]1O (stereo not given in full),Potency,[1],inactive
same,Potency,[2],inactive
same,Potency,[3],inactive
CC1CC[C@]2(C(=O)O)CC[C@]3(C(=O)O)C(=CCC4[C@@]5(C)CC[C@H](O[C@@H]6O[C@H](CO)[C@@H](O)[C@H](O)[C@H]6O)C(C)(C)C5CC[C@]43C)C2C1C (stereo not given in full),Potency,[1],inactive
same,Potency,[2],inactive
same,Potency,[3],inactive
CC(C)CC1NC(=O)C(C)NC(=O)C(CC(C)C)OC(=O)CCCNC1=O (stereo not given),Potency,[1],inactive
same,Potency,[2],inactive
same,Potency,[3],inactive
CC1=C(C(=O)O)/C(=C\CO[C@@H]2O[C@H](CO)[C@@H](O)[C@H](O)[C@H]2O)C(OC(=O)/C=C\c2ccc(O)cc2)C1 (stereo not given in full),Potency,[1],inactive
same,Potency,[2],inactive
same,Potency,[3],inactive
CC1CC(O)C2(OC1=O)OC1C(O)C3C4CCC5CC(OC6OC(CO)C(O)C(O)C6OC6OC(C)C(O)C(O)C6O)CCC5(C)C4CCC3(C)C1C2C (stereo not given),Potency,[1],inactive
same,Potency,[2],inactive
same,Potency,[3],inactive
CC1COC2(OC3CC4C5CC(O[C@@H]6O[C@H](C)[C@@H](O[C@@H]7O[C@@H](C)[C@H](O)[C@@H](O)[C@H]7O)[C@H](O)[C@H]6O)C6CC(O)CCC6(C)C5CCC4(C)C3C2C)C(O)C1 (stereo not given in full),Potency,[1],inactive
same,Potency,[2],inactive
same,Potency,[3],inactive
C=C(C(=O)O)C1CCC2(C)CCC(O)C(=C)C2C1 (stereo not given),Potency,[1],inactive
same,Potency,[2],inactive
same,Potency,[3],inactive
CC(=O)OC1C(OC(=O)c2ccccc2)C2C(C)(C)CC(=O)CC2(C)C23CCC(C)(C2)C(O)CC13 (stereo not given),Potency,[1],inactive
same,Potency,[2],inactive
same,Potency,[3],inactive
CC1=C(CCC(C)CC(=O)O)[C@@]2(C)CCCC(C)(C)C2CC1=O (stereo not given in full),Potency,[1],inactive
same,Potency,[2],inactive
same,Potency,[3],inactive
NC(=O)[C@H]1CCS[C@@H]2C[C@]3(CCCN3C(=O)Cc3ccc(NC(=O)COc4ccc(Cl)cc4Cl)cc3)C(=O)N12,Potency,[1],inactive
same,Potency,[2],7.42 µM (active)
same,Potency,[3],5.25 µM (active)
CC(C)=CCC[C@](C)(O)[C@H]1CC[C@]2(C)[C@@H]1[C@H](O)CC1[C@@]3(C)CC[C@H](O)C(C)(C)C3[C@@H](O[C@@H]3O[C@H](CO)[C@@H](O)[C@H](O)[C@H]3O[C@@H]3OC[C@@H](O)[C@H](O)[C@H]3O)C[C@]12C (stereo not given in full),Potency,[1],inactive
same,Potency,[2],inactive
same,Potency,[3],inactive
CC1(C)CCCC2(C)C1C(O)C=C(CO)C2(O)CO (stereo not given),Potency,[1],inactive
same,Potency,[2],inactive
same,Potency,[3],inactive
C=CC1C(OC2OC(CO)C(O)C(O)C2O)OC=C2C(=O)N3C(C(=O)O)Cc4c([nH]c5ccccc45)C3CC21 (stereo not given),Potency,[1],inactive
same,Potency,[2],inactive
same,Potency,[3],inactive
